High-throughput results (PubChem BioAssay)
BAZ2B block: BAZ2B (human) inhibition | Q9UIF8 | AlphaScreen BAZ2B-H3K14Ac peptide displacement | Potency, µM (highest dose often 114 µM), without a hit: at the top dose activity change, negative = inhibition, actives largely listed as inhibitors | actives 4.4% (n = 360,000) | AID 504333; note: % is set by controls: 0 for no effect and ±100 for the full control effect; nearly all actives have a fitted effect of over 60% in size
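BAZ2B (50 nM) with biotin-H3(5-23)K14Ac peptide (50 nM) in PBS pH 7.4, 0.01% Tween-20, preformed 30 min, then compound 30 min at room temperature; top concentration 110uM. AlphaScreen streptavidin donor/nickel chelate acceptor beads (10 ug/mL final), 20 min dark, signal read.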
HP1b binding inh: HP1-beta chromodomain-methylated histone interaction inhibition; AlphaScreen HP1-beta / biotin-H3K9me3 peptide binding; Potency, µM (titrated, usually from 114 µM), for inactives: at the top dose activity change, negative = inhibition, most hits filed as inhibitors; actives 0.56% (n = 390,000); note: nearly all actives have a fitted effect of over 70% in size
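HP1-beta protein (50 nM final) preincubated 30 min at room temperature with biotinylated H3(1-18)K9me3 peptide (50 nM) in PBS pH 7.4, 0.01% Tween-20, then compound added for 30 min. AlphaScreen streptavidin donor/nickel chelate acceptor beads (10 ug/mL final), 30 min dark, luminescence read.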
G9a block: blocks human histone lysine methyltransferase G9a | AID 504332 | Q96KQ7 | Potency, µM (doses to about 102 µM), for the others: top-dose activity, negative = inhibition, actives largely listed as inhibitors | actives 8.8% (n = 350,000) | G9a H3K9 monomethylation, AlphaScreen, 2 h; note: % is set by controls: 0 for no effect and ±100 for the full control effect; nearly all actives have a fitted effect of over 75% in size
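Quantitative HTS format: methyltransferase activity on a biotin-tagged H3K9 peptide is measured by AlphaScreen, using a rabbit anti-monomethyl-H3K9 antibody with streptavidin donor and anti-IgG acceptor beads. Final levels are 20 nM enzyme, 500 nM peptide, 20 uM SAM; 2 h RT.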
L3MBTL1 inh: inhibitors of human L3MBTL1; Potency, µM (top dose mostly 57.1 µM), without a hit: at the top dose activity, negative = inhibition, most hits filed as inhibitors; actives 0.66% (n = 230,000); AlphaScreen L3MBTL1–H3K9me1 peptide binding; Q9Y468; note: % is set by controls: 0 for no effect and ±100 for the full control effect; nearly all actives have a fitted effect of over 60% in size
Target sequence (Q9Y468 whole entry, looked up): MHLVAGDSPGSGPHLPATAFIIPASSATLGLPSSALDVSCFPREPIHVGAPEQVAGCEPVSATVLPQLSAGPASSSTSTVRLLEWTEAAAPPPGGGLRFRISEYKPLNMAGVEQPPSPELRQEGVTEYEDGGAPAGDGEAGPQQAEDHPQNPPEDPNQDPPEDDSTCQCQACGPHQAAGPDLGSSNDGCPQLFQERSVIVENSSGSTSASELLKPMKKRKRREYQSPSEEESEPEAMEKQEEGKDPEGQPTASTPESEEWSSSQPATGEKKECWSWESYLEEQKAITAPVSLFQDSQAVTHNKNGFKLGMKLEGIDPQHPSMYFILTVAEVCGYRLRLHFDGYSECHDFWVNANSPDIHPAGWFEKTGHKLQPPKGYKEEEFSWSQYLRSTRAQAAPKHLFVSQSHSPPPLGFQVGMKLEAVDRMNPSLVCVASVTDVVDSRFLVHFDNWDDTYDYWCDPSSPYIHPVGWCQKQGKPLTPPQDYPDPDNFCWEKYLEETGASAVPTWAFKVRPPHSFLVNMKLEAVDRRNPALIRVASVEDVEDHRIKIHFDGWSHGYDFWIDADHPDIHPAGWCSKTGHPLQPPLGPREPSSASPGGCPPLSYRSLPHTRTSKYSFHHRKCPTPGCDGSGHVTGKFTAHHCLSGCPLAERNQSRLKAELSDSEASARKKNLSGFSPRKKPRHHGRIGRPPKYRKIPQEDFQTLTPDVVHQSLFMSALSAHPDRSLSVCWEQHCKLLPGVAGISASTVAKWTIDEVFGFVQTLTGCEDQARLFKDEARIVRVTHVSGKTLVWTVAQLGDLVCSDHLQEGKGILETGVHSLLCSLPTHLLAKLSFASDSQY
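L3MBTL1 50 nM + b-AHA-H3(1-15)K9me1 75 nM, 30 min RT; compound added, 30 min RT; streptavidin donor/Ni-chelate acceptor beads 10 ug/mL each final, 30 min RT dark; AlphaScreen read.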
Sfp PPTase inh: blocks B. subtilis Sfp PPTase activity; Q9F4F7; Biochemical Sfp PPTase activity, qHTS; Potency, µM, for the others: largest response in the series, negative = inhibition, hits mostly inhibitors; actives 3.5% (n = 310,000);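 note: the enzyme is Sfp with the accession as filed and its product quenches rhodamine fluorescence; 0% = enzyme reaction without inhibitor and -100% = no enzyme wells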
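After 15 min at room temperature with compound, 15 nM Sfp received 5 uM rhodamine-CoA plus 12.5 uM BHQ-2-ybbR (50 mM Hepes pH 7.6, 10 mM MgCl2). Rate came from the fluorescence difference over 30 min, ex 525/em 598 nm.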
JMJD2A Tudor inh: JMJD2A Tudor domain (human) inhibition. AID 504339. Potency, µM (highest dose often 114 µM), without a hit: at the highest dose activity change, negative = inhibition, actives largely listed as inhibitors. O75164. actives 4.4% (n = 390,000). AlphaScreen JMJD2A-Tudor / H3K4me3 peptide binding; note: % is set by controls: 0 for no effect and ±100 for the full control effect; nearly all actives have a fitted effect of over 50% in size
The depositor's hits bear a star; ? = inconclusive; . = no result shown; [ ] = another dose, or the depositor's remark. Rows were chosen to be rich in hits. Some 12% of all compounds tested hit in one or more screens of this group. Calls come from the whole dose curve; as a rule, active = well fitted curve in the direction sought with a large enough effect; inconclusive = small, poorly fitted or top-dose-only effect, or another doubt; inactive = no such curve, though single readings can be large; an effect the other way counts as inactive or inconclusive. Potency is the fitted concentration of half-maximal effect.

SMILES	BAZ2B block	HP1b binding inh	G9a block	L3MBTL1 inh	Sfp PPTase inh	JMJD2A Tudor inh
Cc1ccccc1NC(=O)/C(C#N)=C\c1cn(CC(=O)O)c2ccccc12	-26%	31%	0%	4%	14%	-10%
C=CCn1c(-c2csc3ccccc23)n[nH]c1=S	-5%	-8%	?	.	-6%	18µM*
COc1ccc(OCc2cc(C(=O)N3CCC(OC)CC3)no2)c2ccccc12	?	-10%	?	.	-11%	?
NS(=O)(=O)c1ccc(NC(=S)N2CCN(c3cccc(Cl)c3)CC2)cc1	2%	-19%	8.9µM*	-4%	13µM*	-2%
Cc1nn(-c2ccccc2)cc1/C=N/NC(N)=S	-17%	47%	2%[59 µM]	-3%	25%	13%[57.1 µM]
CN(C)c1ncc2ncc(=O)n(Cc3cccs3)c2n1	.	.	14%[12.7 µM]	.	1%	.
O=C1/C(=C/c2cccs2)SC(=S)N1CCC(=O)N1CCCCC1CCO (stereo not given)	22µM*	6%	50µM*	.	-12%	?
CC[N+]1(C)CCC(O)(c2ccc(OC)cc2)C(C(=O)c2ccc(OC)cc2)C1 (stereo not given)	.	-5%	.	.	.	89µM*
Cc1c(C(=O)Nc2c(F)cccc2F)sc2ncn(Cc3ccccc3F)c(=O)c12	-2%	-10%	-6%[59 µM]	.	.	-16%
COC(=O)c1ccccc1NC(=O)c1cccs1	23%	93%	23%[59 µM]	.	-6%	15%
Cc1cccc(C)c1NC(=O)Cn1c(=O)n(Cc2ccc(C(=O)NCc3ccco3)cc2)c(=O)c2sccc21	?	31%	?	.	.	-14%
O=C(NN1C(=O)c2ccccc2C1=O)C1C2CCCCC21 (stereo not given)	-29%	19%	2.8µM*	-3%	-6%	-14%
Cc1c(C(=O)N2CCN(S(=O)(=O)c3cc(F)ccc3F)CC2)oc2ccccc12	79µM*	10%	?	-4%	.	-21%
O=C(O)c1cc(NN=C2c3ccccc3-c3ccccc32)ccc1Cl	?	-6%[57 µM]	45µM*	.	-8%	-33%
COc1cccc(C(=O)c2c(-c3ccccc3)ncc3cc(OC)c(OC)cc23)c1	.	11%	.	-25%	.	?
O=C(Nc1ccccc1[N+](=O)[O-])c1nc[nH]c1C(=O)NCCO	56µM*	34%	14µM*	3%	3%	?
CCCN1C(=O)c2ccccc2NC1c1ccc(OC)c(COc2cccc(OC)c2)c1 (stereo not given)	.	17%[57 µM]	.	.	.	-18%[57.1 µM]
O=C(COC(=O)c1ccc(O)cc1)Nc1ccc(S(=O)(=O)N2CCCC2)cc1	.	18%	.	-4%	.	-18%
Cc1ccc2cc(CN(CC3CCCO3)C(=S)NCc3ccco3)c(=O)[nH]c2c1C (stereo not given)	?	?	45µM*	-7%	32µM*	?
COc1cc([N+](=O)[O-])ccc1NC(=O)CN1CCc2cc(OC)c(OC)cc2C1	-35%	-17%	28µM*	.	-1%	-35%
Nc1nc(CN2CCN(c3ccccn3)CC2)nc(Nc2ccc(F)cc2)n1	50µM*	22%	?	.	-4%	50µM*
CN(CC(=O)Nc1ccccc1Cl)C(=O)CN1C(=O)NC(c2ccccc2)(c2ccccc2)C1=O	4%	36%	-5%[2.33 µM]	-7%	.	-12%
NC(=O)C1CCCN(C(=O)c2ccc3c(c2)NC(=O)CS3)C1 (stereo not given)	-3%	50%	-10%[12.7 µM]	-1%	.	3%
C=Cc1ccc(N=Cc2c(O)ccc3ccccc23)cc1	6%	59%	1.6µM*	.	-15%	?
CCc1nnc(NC(=O)c2oc3ccccc3c2COC(C)C)s1	.	32%	.	4%	.	-1%
Cc1n[nH]c(=O)nc1N/N=C/c1ccco1	25µM*	14%	-40%	.	40µM*	?
O=S(=O)(NCC1OCCc2ccccc21)c1ccc(S(=O)(=O)N2CCOCC2)cc1 (stereo not given)	-9%	9%	-6%[59 µM]	5%	5%	-14%
Cc1c(Br)cc(C(=O)NCc2ccco2)c(C)c1C	56µM*	8%	?	.	?	-35%
